A selection: hits, their analogues and other compounds. The true share with any hit is near 0.92%.
LAP4 TOR yeast: modulators of TOR pathway LAP4-GFP in S. cerevisiae; S. cerevisiae LAP4-GFP multiplex, flow cytometry GFP, 3 h; median GFP as percent of DMSO wells; GFP response vs DMSO, % at 10 µM; 320,000 compounds, 0.34% hits; AID 2023;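 active means GFP response vs DMSO above a set limit, about the screen mean plus 3 SD, cut at about 150% in these data; inconclusive means under 70 cell events counted for the yeast strain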
CIT2-GFP yeast: modulators of TOR pathway CIT2-GFP in S. cerevisiae; GFP response vs DMSO, % at 10 µM; S. cerevisiae CIT2-GFP strain, flow cytometry, 3 h; 100 means same as DMSO wells; AID 2029; 320,000 compounds, 0.065% hits;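 active means GFP response relative to DMSO above a set limit, near the screen mean plus 3 SD, cut at about 150% in these data; inconclusive means Fewer than 70 cells measured for a yeast strain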;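 further: ratio of well median GFP fluorescence to mean of DMSO wells on the plate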
MEP2 TOR yeast: yeast TOR pathway MEP2-GFP modulation | S. cerevisiae MEP2-GFP strain, flow cytometry GFP, 3 h; 100% = DMSO control level | GFP response vs DMSO, % at 10 µM | 330,000 compounds, 0.51% hits | AID 2016;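 active means GFP response versus DMSO above a set limit, roughly screen mean plus 3 SD, cut at about 180% in these data; inconclusive means fewer than 70 cells counted for a yeast strain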;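 further: median GFP fluorescence of the barcode-gated MEP2-GFP cells per well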
RPL19A TOR yeast: alters RPL19A-GFP fluorescence in TOR pathway yeast screen; 330,000 compounds, 0.3% hits; S. cerevisiae RPL19A-GFP strain, flow cytometry, 3 h; hits give low values; percent response vs DMSO, % at 10 µM; AID 2025;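 active means percent response vs DMSO below 50%; inconclusive means fewer than 70 events counted for the yeast strain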;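 further: median channel GFP fluorescence of the barcoded RPL19A-GFP strain; lower means less RPL19A-GFP as with rapamycin TOR inhibition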
AGP1-GFP MLPCN: yeast TOR pathway AGP1-GFP modulation; AID 2066; 320,000 compounds, 0.02% hits; GFP response vs DMSO, % at 10 µM; S. cerevisiae AGP1-GFP multiplex flow cytometry, 3 h; GFP as percent of DMSO wells;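 active means GFP response relative to DMSO above a set limit, near screen average plus 3 SD, cut at about 150% in these data; inconclusive means fewer than 70 cells counted for the yeast strain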;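 further: median GFP channel fluorescence of the gated AGP1 strain per well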
LAP4-GFP pick2: second confirmation of modulators of TOR reporter LAP4-GFP in yeast. shares compounds with LAP4 TOR yeast. S. cerevisiae LAP4-GFP strain, flow cytometry GFP, 3 h. GFP response vs DMSO, % at 10 µM. 590 compounds, 20% hits. AID 2621;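 active means GFP signal as percent of the solvent control above about 150%, meaning raised reporter expression, limit read from the data; inconclusive means fewer than 70 cells counted in the well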
MEP2 cherry2: reconfirmed MEP2-GFP TOR pathway modulator in yeast; GFP response vs DMSO, % at 10 µM; S. cerevisiae MEP2-GFP strain, flow cytometry GFP, 3 h; 590 compounds, 10% hits; shares compounds with LAP4 TOR yeast; AID 2622;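 active means GFP signal above 150% of the solvent control wells, that is a rise of more than half; inconclusive means fewer than 70 yeast cells counted in the well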;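 further: median channel GFP fluorescence of all gated yeast cells per well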
RPL19A-GFP pick2: second confirmation of modulators of TOR reporter RPL19A-GFP in yeast; 590 compounds, 3% hits; shares compounds with LAP4 TOR yeast; S. cerevisiae RPL19A-GFP strain, flow cytometry GFP, 3 h; hits give low values; 100% means same as DMSO wells; GFP response vs DMSO, % at 10 µM;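 active means under 65% GFP response relative to DMSO; inconclusive means yeast strain with under 70 measured events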;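 further: median GFP channel fluorescence per well over the all cells gate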
CIT2 GFP CP2: second confirmation of modulators of TOR reporter CIT2-GFP in yeast. 590 compounds, 8% hits. shares compounds with LAP4 TOR yeast. S. cerevisiae CIT2-GFP strain, flow cytometry GFP, 3 h; DMSO control wells read 100%. GFP response vs DMSO, % at 10 µM. AID 2624;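 active means GFP response vs DMSO above about 150%, limit read from the data; inconclusive means fewer than 70 events counted for a yeast strain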;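 further: median green fluorescence per well over all gated yeast cells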
AGP1-GFP pick2: yeast AGP1-GFP TOR reporter modulation, second cherry pick; shares compounds with LAP4 TOR yeast; S. cerevisiae AGP1-GFP strain, flow cytometry GFP, 3 h; percent response vs DMSO, % at 10 µM; 590 tested, under 10 active;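 active means over 150 percent of DMSO response; inconclusive means yeast strain measured with under 70 events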;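 further: median GFP channel fluorescence over all cells without mother daughter split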
Yeast autofluor: counter-screen for compound autofluorescence in yeast s288c cells; fluorescence change (kMESF span) at 33 µM; 610 tested, under 10 active; S. cerevisiae s288c, 520 nm autofluorescence, flow cytometry, 3 h; hits give high values; zero means same as solvent-only cells; AID 2757; shares compounds with LAP4 TOR yeast;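 active means fluorescence span over the dose series, or activity score, above about 33, limit read from the data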
s288c autofl DR: yeast s288c autofluorescence artifact in dose response. shares compounds with LAP4 TOR yeast. S. cerevisiae s288c parental, compound autofluorescence, flow cytometry, 3 h. fluorescence change (span) at 33 µM. 110 tested, under 10 active. AID 488829;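 active means fluorescence change span, or the activity score built from it, above 25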
TORC1 bypass gr: compounds blocking wildtype yeast growth but not TORC1 bypass cells | growth rating (0-3) at 30 µM | 120 tested, under 10 active | S. cerevisiae BY4741 spot growth rating, 48-72 h; hits give low values | shares compounds with LAP4 TOR yeast | AID 504456;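 active means growth rating at most 1 for wild type yeast while the TORC1 bypass strain still grows fully, rated 3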
Hits are given with their value; – = inactive; ? = inconclusive; · = no result shown.

SMILES	LAP4 TOR yeast	CIT2-GFP yeast	MEP2 TOR yeast	RPL19A TOR yeast	AGP1-GFP MLPCN	Yeast autofluor	others
CC1=C/C(=N\OS(=O)(=O)c2ccccc2)C(C(C)C)=CC1=O	191	–	–	–	–	–	LAP4-GFP pick2=172;MEP2 cherry2=157;RPL19A-GFP pick2=–;CIT2 GFP CP2=–;AGP1-GFP pick2=–
COC1=C(Nc2ccccc2OC)C(=O)c2ccccc2C1=O	–	–	–	–	–	·
Cc1ccc(Cl)cc1NC(=O)CN1C(=O)NC(C)(C2CC2)C1=O (stereo unspecified)	151	–	–	–	–	·	LAP4-GFP pick2=–;MEP2 cherry2=–;RPL19A-GFP pick2=–;CIT2 GFP CP2=–;AGP1-GFP pick2=–
O=C(CCS(=O)(=O)c1ccc2c(c1)NC(=O)CS2)NCCc1ccccc1	159	–	–	–	–	·	LAP4-GFP pick2=–;MEP2 cherry2=–;RPL19A-GFP pick2=–;CIT2 GFP CP2=–;AGP1-GFP pick2=–
CC(=O)c1ccc(N2CCN(C(=O)c3ccc(Br)cc3)CC2)c(F)c1	161.7	–	–	–	–	–	s288c autofl DR=–;TORC1 bypass gr=–
COCCNc1nc(N)c([N+](=O)[O-])c(Nc2cccc(F)c2)n1	·	·	·	·	·	·	s288c autofl DR=–;TORC1 bypass gr=–
O=c1c(Cl)c(NCc2ccccc2)cnn1C12CC3CC(CC(C3)C1)C2	–	–	–	–	–	·
O=C(NCC(=O)N1CCC(N2CCCCC2)CC1)C1CCCCC1	–	–	230	26	–	·	LAP4-GFP pick2=–;MEP2 cherry2=–;RPL19A-GFP pick2=–;CIT2 GFP CP2=–;AGP1-GFP pick2=–
N#Cc1c(-c2ccccc2)nc(SCC(=O)NC2CCCCC2)[nH]c1=O	–	–	–	–	–	·
Cc1cc(=O)oc2cc(OCC(=O)OC(C)C(=O)NC3CCCC3)ccc12 (stereo unspecified)	–	–	–	–	–	·
O=C(Oc1c(Cl)cc(Cl)c2cccnc12)c1cccs1	222	–	–	–	–	–	LAP4-GFP pick2=201;MEP2 cherry2=–;RPL19A-GFP pick2=–;CIT2 GFP CP2=–;AGP1-GFP pick2=–
Cc1ccc(-c2nc(C)sc2CC(=O)Nc2nnc(C)s2)cc1	–	–	–	–	–	–	LAP4-GFP pick2=–;MEP2 cherry2=–;RPL19A-GFP pick2=–;CIT2 GFP CP2=–;AGP1-GFP pick2=–
CCN(Cc1ccccc1)C(=O)C(=O)c1cn(CC(=O)N2CCCC2)c2ccccc12	–	178	–	–	–	·	LAP4-GFP pick2=–;MEP2 cherry2=–;RPL19A-GFP pick2=–;CIT2 GFP CP2=–;AGP1-GFP pick2=–
COC(=O)c1cc(N2C(=O)C3C(C2=O)C2(C)C=CC3(C)O2)ccc1Cl (stereo unspecified)	162	–	–	–	–	–
CC(C)(C=O)C1=CC(=O)c2ccccc2C1=O	193.0	–	–	–	–	·	LAP4-GFP pick2=–;MEP2 cherry2=–;RPL19A-GFP pick2=–;CIT2 GFP CP2=–;AGP1-GFP pick2=–
O=c1c(Cc2c(F)cccc2Cl)c(O)ccn1CCCN1CCOCC1	–	–	–	–	–	·
O=c1c2cnn(-c3ccccc3)c2ncn1Cc1ccco1	–	–	–	–	–	–	LAP4-GFP pick2=–;MEP2 cherry2=–;RPL19A-GFP pick2=–;CIT2 GFP CP2=–;AGP1-GFP pick2=–
Cc1ccc(C(=O)NNC(=S)NC(=O)c2ccco2)cc1	237	–	–	–	–	–
CC1(C)C2CCC1(CS(=O)(=O)Nc1ccccc1)C(=O)C2 (stereo unspecified)	–	–	–	–	–	·
COc1ccc(OCCCC(=O)OC(C)C(=O)Nc2cccc(C(C)=O)c2)cc1 (stereo unspecified)	–	–	–	–	–	·
O=C(/C=C/c1ccc(Br)cc1)NC(=S)NNC(=O)c1ccco1	–	–	–	–	–	–	LAP4-GFP pick2=–;MEP2 cherry2=–;RPL19A-GFP pick2=–;CIT2 GFP CP2=–;AGP1-GFP pick2=–
CC(OC(=O)c1ccco1)C(=O)NC1CCCC1 (stereo unspecified)	–	–	–	–	–	·
Nc1cc(Oc2cccc(Cl)c2)nc(NCc2ccccc2)n1	·	·	·	·	·	·	s288c autofl DR=–;TORC1 bypass gr=–
O=C(NCCC(=O)N1CCN(c2ccccn2)CC1)c1ccc(Br)cc1	–	–	–	–	–	·
O=C(/C=C/c1ccccc1)NC(=S)NNC(=O)Cc1cccs1	–	–	–	–	–	–	LAP4-GFP pick2=–;MEP2 cherry2=–;RPL19A-GFP pick2=–;CIT2 GFP CP2=–;AGP1-GFP pick2=–
SMILES	LAP4 TOR yeast	CIT2-GFP yeast	MEP2 TOR yeast	RPL19A TOR yeast	AGP1-GFP MLPCN	Yeast autofluor	others
CN(C)c1ccc(C(=O)c2ccc(O)cc2O)cc1	206	–	–	–	–	·	LAP4-GFP pick2=–;MEP2 cherry2=–;RPL19A-GFP pick2=–;CIT2 GFP CP2=–;AGP1-GFP pick2=–
Cc1ccc(NC(=O)c2cc(N3C(=O)C=CC3=O)ccc2N2CCOCC2)cc1Cl	152.7	–	–	–	–	–	LAP4-GFP pick2=162.3;MEP2 cherry2=183.4;RPL19A-GFP pick2=–;CIT2 GFP CP2=–;AGP1-GFP pick2=–;s288c autofl DR=–;TORC1 bypass gr=–
O=S(=O)(c1ccccc1)N1N=C(c2cccs2)CC1c1cccc(O)c1 (stereo unspecified)	–	157	–	–	–	·	LAP4-GFP pick2=–;MEP2 cherry2=–;RPL19A-GFP pick2=–;CIT2 GFP CP2=–;AGP1-GFP pick2=–
COc1cccc(/C=C2\SC(=S)N(CCCC(=O)Nc3ccc(C(=O)O)cc3)C2=O)c1	–	173	–	–	–	–	LAP4-GFP pick2=–;MEP2 cherry2=–;RPL19A-GFP pick2=–;CIT2 GFP CP2=–;AGP1-GFP pick2=–
CCOc1ccccc1CN1CCN(Cc2ccc(C)o2)CC1CCO (stereo unspecified)	–	–	–	–	–	·
COc1ccccc1OCCCCCc1c(C)n[nH]c1C	–	–	–	–	–	·
Cc1ccc2nc(Cl)c3nnnn3c2c1	298	–	–	–	–	–	s288c autofl DR=–;TORC1 bypass gr=–
OCCC1CN(Cc2cccc3c2OCO3)CCN1C1CCCC1 (stereo unspecified)	–	–	–	–	–	·
O=C1NN(c2cccc(Br)c2)C(=O)/C1=C\c1ccc(N2CCOCC2)cc1	·	–	–	–	–	·
CC(=O)C1=C(c2ccccc2)NC(=O)NC1c1cccs1 (stereo unspecified)	–	–	–	–	–	·
CCn1c(=O)n(CC)c2cc(N3CCCC3)c(NC(=O)c3cc(Br)ccc3OC)cc21	–	–	–	–	–	·
Fc1ccc(NC(=S)Nc2ccc3nccnc3c2)cc1	171	–	–	–	–	·	LAP4-GFP pick2=–;MEP2 cherry2=–;RPL19A-GFP pick2=–;CIT2 GFP CP2=–;AGP1-GFP pick2=–
Cc1ccccc1OCC(=O)Nc1ccc(N2CCN(C(=O)c3ccco3)CC2)cc1	–	–	–	–	–	·
C/C(=N\NC(=O)c1ccncc1)c1cc2ccccc2oc1=O	–	–	–	–	–	·
Cc1cccc(Cn2nc(C)cc2NC(=O)CCCn2ccc([N+](=O)[O-])n2)c1	–	–	–	–	–	·
COc1ccccc1NS(=O)(=O)c1ccc(C)c(C(=O)NCC2(N(C)C)CCCCC2)c1	–	–	–	–	–	·
COc1ccc(NC(=O)C2C3C=CC4(O3)C2C(=O)N(CCCN2CCCC(C)C2)C4C(=O)NC2CCCCC2)cc1 (stereo unspecified)	–	–	–	–	–	·
CCSc1nnc(NC(=O)c2ccccn2)s1	175	–	–	–	–	–	s288c autofl DR=–;TORC1 bypass gr=–

Compound activity: PubChem BioAssay, NMMLSC
